A selection: hits, their analogues and other compounds. The true share with any hit is near 1.9%.
EBNA-1 inh: blocks EBNA-1 binding to DNA | EBNA-1 DNA binding, fluorescence polarization | inhibition, % at 14.8 µM | 0.34% of 300,000 active; in the data active means inhibition above about 28%
NR1D1 modulator: modulates human Rev-erb alpha binding to DNA; 0.79% of 370,000 active; Rev-erbα–FITC-DNA binding, fluorescence polarization, 90 min; P20393; activity, % at 10 µM;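 active means activity above about 14%, limit read from the data; passing the limit was not always enough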;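 further: 0% = DMSO wells with 35 nM protein and 100% = DMSO wells with 750 nM protein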
aDG glyco up: alpha-DG glycosylation activation. 0.22% of 360,000 active. Pro5-aDG cells, alpha-DG glycosylation AlphaScreen (IIH6); 0% Pro5, 100% B10-LARGE cell signal. AID 624168. activation, % at 10 µM;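 active means activation of at least 8% versus controls, or a plate z-score of at least 8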;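 further: Pro5 are CHO cells carrying HIG-tagged alpha-DG that lacks glycosylation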
ZTA counter: ZTA (EBV) inhibition in EBNA-1 counter-screen. P03206. ZTA-DNA binding, fluorescence polarization. inhibition, % at 11 µM. 0.15% of 320,000 active. AID 2234; in the data active means inhibition above about 33%
Target sequence (P03206 whole entry, looked up): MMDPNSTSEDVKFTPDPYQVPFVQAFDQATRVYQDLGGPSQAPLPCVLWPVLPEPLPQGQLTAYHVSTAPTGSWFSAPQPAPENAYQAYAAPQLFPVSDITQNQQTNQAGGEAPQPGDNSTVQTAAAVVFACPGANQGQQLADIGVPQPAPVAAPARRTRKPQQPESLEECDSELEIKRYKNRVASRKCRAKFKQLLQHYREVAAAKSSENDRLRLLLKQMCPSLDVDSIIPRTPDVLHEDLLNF
NCF1 inh: p47phox (human) inhibition. p47phox/p22phox peptide binding, fluorescence polarization, 2 h. 0.53% of 220,000 active. inhibition, % at 24.7 µM. AID 1274;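 active means inhibition above about 30%, limit read from the data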;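 further: 0% = p47phox with labelled peptide and 100% = labelled peptide alone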
Target sequence (P14598 whole entry, looked up): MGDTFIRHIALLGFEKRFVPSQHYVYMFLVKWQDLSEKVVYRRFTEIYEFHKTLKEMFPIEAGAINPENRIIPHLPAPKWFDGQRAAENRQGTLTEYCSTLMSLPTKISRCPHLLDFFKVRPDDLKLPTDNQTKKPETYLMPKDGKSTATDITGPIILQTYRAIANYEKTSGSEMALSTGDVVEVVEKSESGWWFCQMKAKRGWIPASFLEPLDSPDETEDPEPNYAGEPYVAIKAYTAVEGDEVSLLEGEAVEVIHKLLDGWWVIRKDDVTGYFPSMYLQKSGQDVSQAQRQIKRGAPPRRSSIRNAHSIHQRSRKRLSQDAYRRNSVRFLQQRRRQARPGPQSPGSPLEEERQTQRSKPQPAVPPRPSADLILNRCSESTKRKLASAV
PG9 binder: small molecules binding HIV-1 gp120 antibody PG9. TR-FRET gp120-PG9 antibody binding. inhibition, % at 6.7 µM. 0.43% of 360,000 active. AID 624416; in the data active means inhibition above about 8.5%
Rev-erbA confirm: Rev-erb alpha (human) modulation, hit confirmation. shares compounds with NR1D1 modulator. Rev-erb alpha FITC-DNA binding, fluorescence polarization, 90 min. activation, % at 25 µM. 61% of 3,000 active;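 active means activation at or above a set limit, or at least 3 SD above the negative control mean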;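 further: 0% = 35 nM protein with DMSO and 100% = 750 nM protein high control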
RORg DNA counter: counter-screen for Rev-erb alpha modulators: RORgamma DNA binding | purified RORgamma protein-FITC-DNA binding, fluorescence polarization | shares compounds with NR1D1 modulator | 8% of 910 active | IC50, µM;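 active means Compounds whose fitted half-maximal concentration for disrupting protein-DNA binding is below 10 micromolar; the record names Rev-erb in its text, so the target is in doubt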
Starred values were filed as active, the others as inactive; i = inactive; / = not tested or not shown; ! = a repeat was not active.

SMILES | EBNA-1 inh | NR1D1 modulator | aDG glyco up | ZTA counter | NCF1 inh | PG9 binder | Rev-erbA confirm | others
O=C(/C=C\c1ccco1)Nc1nc(-c2ccccc2)cs1 | -5.3 | -3.7 | 0.4 | 2.2 | 1.6 | 0.5 | /
CC(C)(C)N(Cc1cn(Cc2ccccc2)nn1)S(=O)(=O)c1ccc(N2CCCC2)cc1Br | / | -0.3 | / | / | / | / | /
O=c1cc(-c2ccccc2Cl)oc2c(NS(=O)(=O)c3cccs3)ccc(O)c12 | -5.7 | 26.9* | 0.1 | -18.3 | -8.8 | 0.1 | 33.4* | RORg DNA counter=>40
C=CCN1C(=O)/C(=C2/Sc3ccc(OC)cc3N2C)SC1=NCc1ccccc1 | -15.4 | 55.2* | 0.2 | -10.0 | -8.4 | -1.5 | 47.1* | RORg DNA counter=>40
c1ccc(-c2nnc3sc(-c4ccncc4)nn23)cc1 | -1.8 | -2.6 | 0.2 | 6.6 | -18.5 | -0.8 | /
Cc1cccn2c(=O)c3cc(C(=O)N4COCC4(C)C)n(Cc4ccccc4)c3nc12 | -1.3 | 31.2* | 0.3 | -13.9 | / | -0.2 | 13.3
COc1ccccc1NC(=O)c1ccc(-c2ccc(Br)cc2)o1 | -6.8 | 7.3 | -0.1 | -1.4 | -14.9 | 2.5 | /
O=C(O)Cn1c2ccccc2c2ccccc21 | -0.3 | 2.4 | -0.1 | -1.6 | -8.2 | -0.5 | /
N#Cc1ccc(CSc2nc3sc4c(c3c(=O)n2-c2ccc(Br)cc2)CCCC4)cc1 | / | 23.0* | / | / | / | / | 8.7
O=C(Nc1cccnc1Cl)c1cc(-c2cccc(O)c2)on1 | 2.1 | -18.6 | -0.1 | 15.7 | / | -1.1 | /
COc1cc(NCCCC(C)N)c2ncccc2c1 (stereo not given) | / | -0.6 | 0.6 | / | 9.6 | -3.4 | /
COC(=O)C[C@@H]1CC[C@H]2[C@@H](COc3ccc(NC(=O)c4ccc(C(F)(F)F)cc4)cc3C(=O)N2C)O1 | / | -6.3 | / | / | / | / | /
C/C(=N/NC(=O)Cc1cccs1)c1cccc([N+](=O)[O-])c1 | / | -0.3 | / | / | / | / | /
CCn1c(SCC(=O)Nc2ccc(C(C)C)cc2)nnc1-c1ccc(C(C)(C)C)cc1 | / | 3.0 | / | / | / | / | /
CCCC[C@@H](CC)COC(=O)C(C#N)=C(c1ccccc1)c1ccccc1 | / | -5.0 | / | / | / | / | /
O=Cc1ccc(N2CCCC2)c([N+](=O)[O-])c1 | 1.1 | 1.7 | 0.0 | 6.8 | -0.5 | -3.3 | /
CCc1cc2cccc(C)c2nc1SCC(=O)Nc1cc(C)on1 | 0.9 | 9.2 | 0.0 | -4.9 | 3.8 | 4.4 | /
C[C@H](O)[C@@H]1CN2CCc3ccc(N4CCOCC4)cc3[C@@H]2C[C@@H]1N(C)C(=O)c1ccccc1F | / | 1.5 | / | / | / | / | /
COc1nc(-c2ccccc2)ccc1-c1noc(-c2ccccc2F)n1 | -2.0 | 29.5* | -0.1 | -4.7 | -11.8 | 1.4 | 17.1
Cc1nn2c(N3CCOCC3)cc(C(C)(C)C)nc2c1-c1ccc(Cl)cc1 | / | 30.1* | 0.3 | / | / | -0.2 | -4.8
Cc1ccc(OC[C@@H](O)CN2CCC(C(O)(c3ccccc3)c3ccccc3)CC2)cc1 | / | -6.5 | / | / | / | / | /
CNC(=O)COc1ccccc1C(=O)Nc1ccc2c(c1)oc1ccccc12 | 7.7 | 58.2* | 0.0 | -5.5 | -3.6 | 1.0 | 78.8* | RORg DNA counter=i
O=C(CNC(=O)c1sc2ccccc2c1Cl)NCc1ccccc1 | 7.8 | 22.1* | 0.0 | -4.6 | / | -8.7 | 11.3
C1CC(CN2CCOCC2)CN(c2nc3nonc3nc2N2CCSCC2)C1 (stereo not given) | 2.8 | -6.1 | -0.2 | -4.3 | 2.5 | 0.3 | /
CCOc1ccc2nc(SCC#N)c(C#N)cc2c1 | -2.7 | 39.1* | 0.0 | -22.8 | -8.2 | -6.4 | 24.5*
SMILES | EBNA-1 inh | NR1D1 modulator | aDG glyco up | ZTA counter | NCF1 inh | PG9 binder | Rev-erbA confirm | others
COC(=O)Cn1c(=NC(=O)c2cccc(OC)c2)sc2cc(OC)ccc21 | 9.2 | 31.0* | 0.1 | 13.0 | -16.8 | 0.0 | 22.9*
COc1ccc(C(=O)N=c2sc3ccccc3n2C)cc1 | -2.0 | 51.9* | 0.1 | -9.6 | 7.0 | 2.4 | 23.1*
COc1ccc2[nH]c(=O)c(CN(C)C(=O)c3cccs3)cc2c1 | 9.9 | 5.6 | 0.0 | 3.8 | -2.8 | 1.0 | /
Cc1ccccc1Cn1cc(S(=O)(=O)c2ccc(C(C)C)cc2)c(=O)c2cc3c(cc21)OCO3 | -1.0 | 40.3* | 0.1 | -0.3 | / | 0.1 | 21.3*
O=C(Cn1cccc1C(=O)c1ccccc1)NCc1ccc2c(c1)OCO2 | -0.1 | 0.0 | 0.2 | -9.3 | -2.1 | -0.7 | /
O=C(NC1CCCCN(Cc2cccc(Cl)c2)C1=O)c1ccc(COc2ccccc2)cc1 (stereo not given) | / | 6.5 | / | / | / | / | /
CC(=O)Nc1ccc(Nc2cc(C)nc3c(-c4ccc(Cl)cc4)cnn23)cc1 | -7.4 | 0.2 | 2.8 | -6.0 | -7.4 | 0.6 | /
C#CCOCCOCCOCCNc1nc(N2CCN(C(=O)CCCCCCCCCCNC(=O)[C@H]([C@@H](C)CC)n3cc(CCCCN=C(N)N)nn3)CC2)nc(N2CCN(C(=O)CCCCCCCCCCNC(=O)[C@H](CO)n3cc(CCCCCN)nn3)CC2)n1 | 5.3 | / | -0.6 | 21.8 | / | / | /
CO[C@@]12[C@@H]3N[C@H]3CN1C1=C(C(=O)C(N)=C(C)C1=O)[C@@H]2COC(N)=O | / | -7.0 | / | / | / | / | /
CN(C)c1cc(NC(=O)CNC(C)(C)C)c(O)c2c1C[C@H]1C[C@H]3[C@H](N(C)C)C(=O)C(C(N)=O)=C(O)[C@@]3(O)C(=O)C1=C2O | / | -36.2 | / | / | / | / | /
CC(C)c1cc(C(C)C)c(S(=O)(=O)N2CCC(c3cn4ccccc4n3)CC2)c(C(C)C)c1 | / | 8.1 | / | / | / | / | /
CCOc1ccc(NC(=O)c2cc3c(=O)n(C)c4ccccc4c3n2C)cc1 | 4.9 | 40.9* | -0.2 | 4.0 | 13.4 | -0.9 | 21.0*
COc1ccc(-c2cc(-c3ccccc3)nc(SCC(=O)Nc3ncc(C)s3)c2C#N)cc1 | 5.6 | 38.9* | -0.3 | -3.8 | -24.7 | 3.3 | 6.6
COc1cc2nc(SCc3ccc(C(F)(F)F)cc3)n(Cc3cccs3)c(=N)c2cc1OC | -0.4 | 5.4 | 0.0 | 17.4 | -20.3 | -0.1 | /
CCN(CC)c1ccc(/C=c2\sc3nnc(-c4ccccc4Cl)n3c2=O)cc1 | 6.8 | 18.9* | -0.1 | -2.9 | -199.0 | -1.5 | 13.6
C#CCOCCOCCOCCNc1nc(N2CCN(C(=O)CCCCCCCCCCNC(=O)[C@H]([C@@H](C)CC)n3cc(CCCCCN)nn3)CC2)nc(N2CCN(C(=O)CCCCCCCCCCNC(=O)[C@H](CCCCN)n3cc(CCCC(=O)O)nn3)CC2)n1 | 2.7 | / | -0.3 | 29.3 | / | / | /
CC(C)c1ccc(C(=O)Nc2cc(Cl)ccc2C(=O)O)cc1 | / | 3.8 | / | / | / | / | /
O=[N+]([O-])c1cc([N+](=O)[O-])c(Oc2cccnc2Br)cc1NN1CCCCC1 | -5.6 | 16.2* | 0.4 | -20.1 | / | 0.1 | -0.8
COc1cc(NC(=O)c2nccn2C)cc(C(=O)Nc2cccc(C(F)(F)F)c2)c1 | 2.4 | 19.1*! | -0.2 | 16.3 | -2.6 | -1.6 | 15.0*
Cc1cc(N2CCOCC2)n2nc(C(F)(F)F)c(-c3ccccc3)c2n1 | / | 27.6* | 0.0 | / | / | -0.2 | -2.0
